Measured values reported in ChEMBL document CHEMBL3988442, “University of Dundee, Small-Polar-MMV Screening Library” (2021).
Hit rate of the full screen: of about 48,000 compounds, about 13,000 (27%) showed an effect of 50% or more. This is one part of the list.

tested on: Wolbachia pipientis; assay: Anti-Wolbachia Cell-Based Screen; type: functional; set-up: scale not given: in the data most compounds retested in dose-response had high values; conditions: 5 µM

SMILES	Percent Effect
Cc1ccc(OCC(=O)N2CCCC(n3nc(C)nc3C)C2)cc1 (centres undefined)	110.7%
Cc1nc(C2CCCN2CC(=O)N(Cc2ccsc2)C2CC2)no1 (centres undefined)	-3.982%
Cc1cc(C(=O)N2CCC3(CC2)c2nc[nH]c2CCN3CC(C)C)no1	-20.9%
COC(=O)[C@H]1CN(C(=O)NC(C)C)CCN1C(=O)C1CCCCC1	-4.407%
Cc1ccc(NC2CCN(C(=O)CC3CCCO3)CC2)nn1 (centres undefined)	6.763%
CC(NC(=O)Nc1ccc(S(C)(=O)=O)cc1)c1ccc2c(c1)CC(=O)N2 (centres undefined)	11.72%
Clc1ccccc1CCN1CCN(c2ccc3nncn3n2)CC1	114.3%
CC(C)CCn1cc(C(C(=O)O)N2CCCN(C3CCCC3)CC2)cn1 (centres undefined)	99.16%
COCCN(Cc1ccccn1)C(=O)Nc1cccnc1N1CCCC1	-3.62%
Cc1noc(C2CCCN(C(=O)c3ccc(Br)cc3F)C2)n1 (centres undefined)	4.795%
Cc1nn(C)c(C)c1C1CCCN1CCOc1cccc(C#N)c1 (centres undefined)	-3.583%
Cc1c(C(=O)NC2CC(C)(C)NC(C)(C)C2)cnn1-c1ccc(F)cc1	-13.93%
COCCN1CCN(Cc2ccc3nsnc3c2)[C@H]2CS(=O)(=O)C[C@H]21	0.2231%
COc1ccc(Oc2ccc(CNC(=O)C(C)n3cncn3)cn2)cc1 (centres undefined)	-12.03%
NC(=O)CC1CCN(C(=O)NCc2ccccc2-n2cccn2)CC1	4.172%
CC1CCCCN1CCNC(=O)c1ccn(-c2ccc(F)cc2)n1 (centres undefined)	4.653%
Oc1ccc(-c2c(-c3ccccc3)ncn2C2CCNC2)cc1 (centres undefined)	5.17%
CCN(CC)C(=O)c1ccc(COc2ccccc2C#N)o1	-6.305%
CCn1ccc(NC(=O)CN2C(=O)C(C)(C)c3ccccc32)n1	112.9%
COc1ccc(CC(=O)N2CCCC(c3nncn3C)C2)cc1 (centres undefined)	-3.253%
Cc1cc(NC(=O)NC(C)CN2CCN(c3ccccc3)CC2)on1 (centres undefined)	-17.45%
CC(C)C(C)N(C)Cc1nnc(-c2ccc(Br)s2)o1 (centres undefined)	27.84%
CN(Cc1ccco1)C(=O)c1ccc(=O)n(C)c1	12.27%

SMILES	Percent Effect
CCO[C@@H]1CO[C@@]2(CCCN(S(=O)(=O)c3cccnc3)C2)C1.O=C(O)C(F)(F)F	-5.792%
NC(=O)CN1CC2(CCC1=O)CCN(Cc1ccccc1F)CC2	-12.52%
Cc1n[nH]c(C)c1CCc1nc(C2CC2)n[nH]1	-13.82%
Cc1csc2c(C3CCCN(C(=O)CCn4cncn4)C3)nc(C)n12 (centres undefined)	98.48%
Cc1sc(NC(=O)CN2CCCC(c3ncc[nH]3)C2)c(C)c1C (centres undefined)	13.59%
O=C(NC[C@]1(O)CCN(Cc2ccsc2)C[C@H]1O)c1c[nH]cn1	99.16%
CS(=O)(=O)NC[C@]12COC[C@H]1CN(C(=O)C1CC(F)(F)C1)C2	112.2%
CSc1ccc(C(C)NC(=O)c2cc(C)on2)cc1 (centres undefined)	-17.95%
Cc1nnc(CCNC(=O)Nc2ccc(S(C)(=O)=O)cc2)[nH]1	-1.089%
CCS(=O)(=O)Nc1ccn(Cc2cccc(Cl)c2)n1	-21.52%
O=C1NCCCCC1NC(=O)C1(Oc2ccc(Cl)cc2)CCNCC1 (centres undefined)	4.291%
O=C1O[C@@H]2CN(Cc3ccncc3)C[C@@H]2N1CCCN1CCOCC1	-10.63%
CCCN(Cc1nccn1C)C(=O)C(CC)Nc1cccc(OC)c1 (centres undefined)	-30.45%
CCN(Cc1noc(C)n1)C(=O)C(c1ccc(C)cc1)N(C)C (centres undefined)	-5.423%
O=C(NCCNc1ncccn1)C1CCN(C(=O)N2CCCC2)CC1	88.68%
CCS(=O)(=O)NCCCNC(=O)N(C)C(C)c1ccccn1 (centres undefined)	-6.07%
Cc1cnn(CC2CCCN2C(=O)Cc2ccc3c(c2)CCO3)c1 (centres undefined)	96.14%
c1cn(Cc2nnc(C3CCN(c4nccs4)CC3)n2C2CC2)cn1	0.8881%
CCC(=O)NCc1cc(Br)c(OC)c(OC)c1	-2.986%
Cc1nc(C)n(CC2CCCN(CCC(=O)NC3CCCCC3)C2)n1 (centres undefined)	153.2%
COCc1ccccc1CNCc1c(C)nn(C)c1N(C)C	5.243%
Cc1ncn(-c2cc(N3CCN(S(C)(=O)=O)CC3)ncn2)c1C	-0.4612%
Cc1cc(C)n(CC2CN(Cc3nc(-c4ccoc4)no3)CCO2)n1 (centres undefined)	9.322%

SMILES	Percent Effect
CCCn1cc(-c2cc(C(=O)N(C)C)c3cccc(C)c3n2)cn1	108.4%
CC(C)NC(=O)N1CCC2(CC1)NC(=O)[C@H]1CN(C(=O)N(C)C)C[C@H]12	-13.82%
CC(C)c1cc(NCc2csc(C(C)C)n2)nc(N)n1	-18.23%
Cc1cccc(-c2nc(C)nn2CC(=O)NC(C)C2CC2)c1 (centres undefined)	96.27%
COc1ccc(OCCN(C)C(=O)c2ccc(OC)cc2O)cc1	93.52%
CCNc1ncc(C(=O)N[C@@H](C)[C@H](O)c2ccccc2)cn1	-5.841%
NC(=O)C1CCN(C(=O)c2cccn2Cc2cccs2)CC1	117.1%
O=C(CN1CCc2ccccc21)NCc1ccc(Cl)cc1	-3.042%
CCc1cnc(N2C[C@@H]3[C@@H](C(=O)N(C)C)CCS(=O)(=O)[C@@H]3C2)nc1	108.3%
COCC(=O)N1CCC2(CCC(C(=O)N3CCCC3)O2)CC1 (centres undefined)	-11.51%
NC(=O)c1ccc(C(=O)N2CCCCC2Cn2cccn2)s1 (centres undefined)	92.92%
CCn1cnnc1CNC(=O)N(C)Cc1cccc(Cl)c1Cl	-4.031%
Cc1ccc2c(c1)C1(CCNCC1)CN2C(=O)C(C)C	-27.38%
Cc1csc(C2CCCCN2C(=O)c2cc(C)n(C)n2)n1 (centres undefined)	98.18%
CSc1ccc(NCC(=O)NCC2CC2)cc1F	-20.57%
N#Cc1cccc(Oc2ccc(CN3CCCC3)cc2Cl)n1	1.122%
O=C(c1cc(-n2cccn2)ccc1Cl)N1CCCC(N2CCCC2)C1 (centres undefined)	114.1%
N#Cc1cccnc1NCCNC(=O)N1CCCC(C(F)(F)F)C1 (centres undefined)	-23.68%
O=C(NC1CCCN(c2ccc(OC(F)F)cc2)C1)c1c[nH]nn1 (centres undefined)	-1.773%
Cn1ccnc1CN1CCN(Cc2ccccc2C#N)CC1	1.879%
CC(C)[C@H]1CN(S(=O)(=O)c2cccnc2)C[C@@H]1N	-3.763%
Cc1occc1C(=O)NCC(=O)N1CCC(COc2ccccc2)CC1	1.262%
COC(=O)C(C)CN(C)S(=O)(=O)c1c(Br)cc2[nH]c(=O)oc2c1Cl (centres undefined)	24.19%
